Drawing on PubChem BioAssay (EPA / NIEHS), this text covers outcome and AC50 for 29 compounds.

The nature of experiment [1]: CLD_ACTIN_48hr: CellzDirect (CLD) Gene Expression Assay for Baseline Control (Actin) at 48 hours (AID 2283702). The method, boiled down:
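Background-control actin mRNA read by qNPA chemiluminescence at 48 h. Human hepatocyte cultures from two donors received fresh multi-concentration chemical doses daily for two days; 0.2% DMSO served as vehicle baseline.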

Read-out in experiment [2]: Broad substrate specificity ATP-binding cassette transporter ABCG2 (Homo sapiens) (UniProt Q9UNQ0)
The experiment is described as follows: CLD_ABCG2_48hr: CellzDirect (CLD) Gene Expression Assay for ABC Transporter (ABCG2) at 48 hours (AID 2283704).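 On AC50: potency for induction of ABCG2 mRNA above the DMSO baseline.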 The essentials:
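ABCG2 transcript measured at 48 h by quantitative nuclease protection (chemiluminescent) and fitted for increase relative to 0.2% DMSO. Hepatocyte cultures from separate donors got fresh compound daily over two days; morphology annotated cytotoxicity.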

Read-out in experiment [3]: alkyl and aryl transferase (GSTA2), GSTA2 (gene 2939)
Description: CLD_GSTA2_48hr: CellzDirect (CLD) Gene Expression Assay for alkyl and aryl transferase (GSTA2) at 48 hours (AID 2283708).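 Further: active means mRNA induction above DMSO vehicle baseline.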 The essentials:
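GSTA2 mRNA quantified by qNPA chemiluminescence in human primary hepatocyte lysates after 48 h of daily fresh chemical dosing. Increases fitted against 0.2% DMSO vehicle baseline; cytotoxicity from morphology annotated yes/no.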

Read-out in experiment [4]: xenobiotic metabolism (CYP1A1), CYP1A1 (gene 1543)
Description: CLD_CYP1A1_48hr: CellzDirect (CLD) Gene Expression Assay for xenobiotic metabolism (CYP1A1) at 48 hours (AID 2283705). The essentials:
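CYP1A1 transcript measured by quantitative nuclease protection (chemiluminescent) 48 h after two daily treatments of human hepatocyte cultures, versus 0.2% DMSO. Morphology-based cytotoxicity flags accompany data; two donor preparations used.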

Read-out in experiment [5]: Glyceraldehyde-3-phosphate dehydrogenase (Homo sapiens) (UniProt P04406)
Description: CLD_GAPDH_48hr: CellzDirect (CLD) Gene Expression Assay for Baseline Control (Glyceraldehyde 3-phosphate dehydrogenase) at 48 hours (AID 2283706).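 Further: active means higher GAPDH mRNA than DMSO vehicle.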 The method, boiled down: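 GAPDH baseline-control readout: qNPA chemiluminescent mRNA quantitation in human liver primary cells 48 h after daily dosing on two consecutive days, vehicle 0.2% DMSO; gain of signal fitted against DMSO, cytotoxicity flagged by phase-contrast morphology.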

Read-out in experiment [6]: xenobiotic metabolism (CYP1A2), CYP1A2 (gene 1544)
The experiment is described as follows: CLD_CYP1A2_48hr: CellzDirect (CLD) Gene Expression Assay for xenobiotic metabolism (CYP1A2) at 48 hours (AID 2283703). The essentials:
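Cytotoxicity was flagged yes/no from morphology, while CYP1A2 transcript induction was detected by qNPA chemiluminescence after a 48-hour exposure. Human primary hepatocyte cultures from separate donors received fresh dosing solutions daily over two days, with 0.2% DMSO as vehicle and baseline.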

Read-out in experiment [7]: organic anion transporter (SLCO1B1), SLCO1B1 (gene 10599)
Description: CLD_SLCO1B1_48hr: CellzDirect (CLD) Gene Expression Assay for organic anion transporter (SLCO1B1) at 48 hours (AID 2283707). The method, boiled down: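 SLCO1B1 transcript quantified by qNPA with chemiluminescent readout after 48 h of once-daily chemical exposure. Cultured human primary hepatocytes came from two donors, with 0.2% DMSO vehicle; positive-direction fitting against DMSO, cytotoxicity flagged by morphology.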

Experiment [8] is described as follows: STM_H9_CystineISnorm_perc: Stemina devTOX quickPredict H9 human embryonic stem cell (hESC)-based Assay for Cystine (CYSS) Metabolite Biomarker, Normalized (AID 2283713; active means hit-call score of the fitted dose curve at least 0.9, where 1 is the maximum; inactive means score below 0.9). The method, boiled down: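 Normalized cystine level in conditioned medium from the final 24h of a 72h treatment of pluripotent H9 cells (daily media and compound renewal). Quantified by UPLC-HRMS with C13-labeled internal standard; scaled to median of 0.1% DMSO vehicle wells.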

Read-out in experiment [9]: glucuronosyltransferase (UGT1A1), UGT1A1 (gene 54658)
Description: CLD_UGT1A1_48hr: CellzDirect (CLD) Gene Expression Assay for glucuronosyltransferase (UGT1A1) at 48 hours (AID 2283709).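 Further: actives increase expression relative to DMSO so potency refers to induction.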 The method, boiled down:
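Quantitative nuclease protection assay (chemiluminescent) for UGT1A1 mRNA at 48 h in human hepatocyte cultures from two donors, redosed daily with fresh solutions. Induction fitted relative to 0.2% DMSO; phase-contrast morphology annotated cytotoxicity.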

Read-out in experiment [10]: sulfotransferase (SULT2A), SULT2A1 (gene 6822)
The experiment is described as follows: CLD_SULT2A_48hr: CellzDirect (CLD) Gene Expression Assay for sulfotransferase (SULT2A) at 48 hours (AID 2283710).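 Further: hits raise SULT2A1 transcript above the 0.2% DMSO vehicle baseline.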 The method, boiled down:
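SULT2A1 transcript measured by qNPA chemiluminescence in human primary hepatocyte cultures after 48 h, with fresh dosing solutions on two consecutive days; gain-of-signal fitting against 0.2% DMSO vehicle; cytotoxicity annotated from phase-contrast morphology.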

Inconclusive results are not listed. Active and inactive are the calls of the source. How the source made its calls, unless noted: active means hit-call score of the fitted dose curve at least 0.9, where 1 is the maximum; inconclusive means response in the unintended direction; inactive means score below 0.9.

Broad substrate specificity ATP-binding cassette transporter ABCG2 (Homo sapiens), sequence (Q9UNQ0 whole entry, looked up): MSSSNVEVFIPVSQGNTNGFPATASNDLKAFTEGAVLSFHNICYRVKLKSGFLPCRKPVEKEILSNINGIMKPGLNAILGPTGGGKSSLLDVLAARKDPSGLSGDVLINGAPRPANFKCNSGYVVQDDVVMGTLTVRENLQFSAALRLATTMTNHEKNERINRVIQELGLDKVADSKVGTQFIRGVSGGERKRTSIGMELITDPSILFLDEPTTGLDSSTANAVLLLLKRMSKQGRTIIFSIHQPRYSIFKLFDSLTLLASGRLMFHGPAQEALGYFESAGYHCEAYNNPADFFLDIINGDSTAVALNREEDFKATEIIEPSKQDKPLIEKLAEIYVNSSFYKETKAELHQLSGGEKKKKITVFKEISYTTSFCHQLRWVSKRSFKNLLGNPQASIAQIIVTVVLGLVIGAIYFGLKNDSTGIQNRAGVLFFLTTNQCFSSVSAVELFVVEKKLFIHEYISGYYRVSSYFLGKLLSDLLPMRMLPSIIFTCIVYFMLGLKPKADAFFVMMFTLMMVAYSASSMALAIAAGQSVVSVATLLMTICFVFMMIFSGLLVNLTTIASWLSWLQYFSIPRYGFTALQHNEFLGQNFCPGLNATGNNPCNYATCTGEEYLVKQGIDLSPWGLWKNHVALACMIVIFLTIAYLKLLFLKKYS
Glyceraldehyde-3-phosphate dehydrogenase (Homo sapiens), sequence (P04406 whole entry, looked up): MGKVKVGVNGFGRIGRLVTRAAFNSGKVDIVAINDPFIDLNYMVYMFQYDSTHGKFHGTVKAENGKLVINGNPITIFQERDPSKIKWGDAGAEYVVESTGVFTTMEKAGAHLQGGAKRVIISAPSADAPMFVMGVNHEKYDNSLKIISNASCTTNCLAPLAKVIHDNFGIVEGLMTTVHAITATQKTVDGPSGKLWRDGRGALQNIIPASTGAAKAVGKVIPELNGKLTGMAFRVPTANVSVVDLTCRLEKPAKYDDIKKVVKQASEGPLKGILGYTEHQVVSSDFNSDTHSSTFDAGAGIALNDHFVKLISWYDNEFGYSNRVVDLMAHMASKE

Regarding `COP(=O)(OC)C(O)C(Cl)(Cl)Cl` (stereo unspecified), the compound was called inactive in experiment [1], in [2] and in experiment [3].

With `Nc1nc(N)nc(NC2CC2)n1`, the compound was called inactive in experiment [1], in experiment [5] and in [3]. In addition, in experiment [4], the AC50 is 11.6 µM (active).

As for `COc1cc(OC)nc(Sc2cccc(Cl)c2C(=O)O)n1`, the compound was called inactive in experiment [1], in [6], in experiment [2], in experiment [5], in [7] and in experiment [3].

For the compound `CCc1cnc(C2=NC(C)(C(C)C)C(=O)N2)c(C(=O)O)c1` (stereo unspecified), the compound was classed as inactive in experiment [1], in experiment [2], in [4], in experiment [5], in [7] and in experiment [3].

For `S=C1NCCN1`, the result in experiment [1], in experiment [2], in [5], in [7], in experiment [3] and in [8] was inactive.

Consider `N#CSCSC#N`, for which the compound was called inactive in experiment [1], in experiment [6], in experiment [2], in [5] and in experiment [3]. Also, the AC50 is 7.26 µM (active) in [4] and 7.75 µM (active) in experiment [8].

For the compound `CC(Oc1cccc(Cl)c1)C(=O)O` (stereo unspecified), the outcome in [1], in experiment [2] and in [7] was inactive.

As for `CN1COCN(Cc2cnc(Cl)s2)C1=N[N+](=O)[O-]`, the call in [1], in [2], in [4], in experiment [5], in experiment [7] and in experiment [3] was inactive.

For the compound `CNC(=O)ON=C(SC)C(=O)N(C)C`, the compound was classed as inactive in experiment [1], in [2], in experiment [4], in experiment [5] and in experiment [3].

Turning to `CNC(=O)ON=C(C)SC`, the outcome in [1], in experiment [6], in experiment [4], in [5] and in experiment [3] was inactive.

As to `CC(C)N(C(=O)SCC(Cl)=C(Cl)Cl)C(C)C`, the compound was classed as inactive in experiment [1], in experiment [4], in experiment [5], in [3] and in [9]. The AC50 in experiment [8] is 12.4 µM (active).

As to `CCOC(=O)CC(SP(=O)(OC)OC)C(=O)OCC` (stereo unspecified), the outcome in experiment [6], in [2], in experiment [4], in experiment [5], in experiment [7] and in experiment [3] was inactive. Further, the result in experiment [9] and in experiment [10] was inactive.

Regarding `CON=C(C(=O)OC)c1ccccc1CON=C(C)c1cccc(C(F)(F)F)c1`, the result in experiment [1], in experiment [6], in [2], in [3] and in experiment [8] was inactive. In addition, the AC50 in experiment [4] is 20 µM (active).

Take `CCOP(=S)(OCC)OC(Cl)C(Cl)(Cl)Cl` (stereo unspecified): the AC50 in experiment [6] was 9.25 µM (active). Also, the result in [2], in [4] and in experiment [3] was inactive.

In the case of `COP(=O)(OC)OC(Br)C(Cl)(Cl)Br` (stereo unspecified), the result in experiment [1], in experiment [4], in experiment [5], in experiment [3] and in experiment [9] was inactive.

On to `CC1=NNC(=O)N(/N=C/c2cccnc2)C1`, for which the compound was classed as inactive in experiment [1], in experiment [2], in experiment [5], in experiment [3] and in experiment [8]. Further, the AC50 in experiment [4] was 3.97 µM (active).

`C[N+]1(C)CCCCC1`: the compound was classed as inactive in [1], in experiment [2], in [5], in [7], in [3] and in [8].

For `C[Si](Cn1cncn1)(c1ccc(F)cc1)c1ccc(F)cc1`, the outcome in [1] and in experiment [10] was inactive. Moreover, the AC50 in experiment [6] was 1.89 µM (active); in experiment [2] it was 31.6 µM (active); in experiment [4], 0.727 µM (active); in [8], 30.2 µM (active).

For the compound `CC(=NC#N)N(C)Cc1ccc(Cl)nc1`, the outcome in experiment [1], in experiment [4], in [5], in [7], in experiment [3] and in experiment [9] was inactive.

As for `C=C(C)[C@H]1Cc2c(ccc3c2O[C@@H]2COc4cc(OC)c(OC)cc4[C@@H]2C3=O)O1`, the result in experiment [1] and in [9] was inactive. The AC50 in experiment [2] was 0.309 µM (active); in experiment [4], 2 µM (active); in [3], 0.66 µM (active); in experiment [8], 0.279 µM (active).

For the compound `CSC1=N[C@@](C)(c2ccccc2)C(=O)N1Nc1ccccc1`, the call in experiment [1], in experiment [2], in experiment [5] and in [3] was inactive. In addition, the AC50 in experiment [4] was 20 µM (active); in experiment [8], 30.1 µM (active).

On to `CC[C@H](C)[C@H]1O[C@]2(C=C[C@@H]1C)C[C@@H]1C[C@@H](C/C=C(\C)[C@@H](O[C@H]3C[C@H](OC)[C@@H](O[C@H]4C[C@H](OC)[C@@H](NC)[C@H](C)O4)[C@H](C)O3)[C@@H](C)/C=C/C=C3\CO[C@@H]4[C@H](O)C(C)=C[C@@H](C(=O)O1)[C@]34O)O2`, for which the outcome in experiment [1], in experiment [2], in experiment [5] and in [7] was inactive.

As for `CCC(CC)Nc1c([N+](=O)[O-])cc(C)c(C)c1[N+](=O)[O-]`, the call in experiment [1], in [4], in experiment [5], in experiment [7] and in experiment [3] was inactive.

Consider `CCCOCC(=Nc1ccc(Cl)cc1C(F)(F)F)n1ccnc1`, for which the call in experiment [1] and in experiment [5] was inactive. In addition, the figures for the AC50 in experiment [2], in experiment [4] and in [3] were 20 µM (active), 6.01 µM (active) and 20 µM (active), respectively.

`CCc1cccc(CC)c1N(COC)C(=O)CCl`: the compound was classed as inactive in experiment [1], in experiment [6], in experiment [2] and in experiment [7]. The results for the AC50 in [4] and in experiment [3] were 1.89 µM (active) and 32.1 µM (active), respectively.

As for `CCCOc1nn(C(=O)NS(=O)(=O)c2ccccc2C(=O)OC)c(=O)n1C`, the compound was called inactive in experiment [1], in experiment [6], in experiment [2], in experiment [5], in experiment [7] and in experiment [3].

Take `O=c1ccc(=O)[nH][nH]1`: the outcome in experiment [1], in [2], in [5] and in [7] was inactive.

Consider `CC1(C(=O)Nc2ccc(O)c(Cl)c2Cl)CCCCC1`, for which the compound was classed as inactive in experiment [1], in experiment [2], in [5], in experiment [3] and in experiment [9].

`C#CCC1=C(C)C(OC(=O)C2C(C=C(C)C)C2(C)C)CC1=O` (stereo unspecified): the values for the AC50 in experiment [6] and in experiment [4] were 20 µM (active) and 33 µM (active), respectively. For the same compound, the compound was classed as inactive in experiment [2], in [7] and in experiment [3].
